About 83,000 compounds went through this panel and 20% of them were active in at least one assay; those are over-represented in the sample as a whole.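 Negative percent growth values reflect cell death: -40 means 40% of the cells present at the start died, and -100 means all died.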 A number with no mark means an inactive call. Activity calls are given as the source filed them. The calls were made as follows: active = growth percent below 10; inactive = the rest.
Test system: T-47D breast
Assay: NCI-60 one-dose screen, 48 h (100 = growth as untreated, 0 = no growth, -100 = all killed)
Conditions: 10 µM unless noted

Question: Which growth does the source give for CC1(C)CC[C@]2(C(=O)O)CC[C@]3(C)C(=CCC4[C@@]5(C)C[C@@H](O)[C@@H]6OC(c7cccc(Br)c7)OC[C@@]6(C)C5CC[C@]43C)C2C1 (stereo not given in full) here?
Answer: 39.4%

Question: With CCOC(=O)/C=C/c1cccc2c1C(=O)NC(C)(c1cc3cc(Br)ccc3oc1=O)N2 (stereo not given) as the molecule, how does the growth read?
Answer: 18.2%

Question: How did the growth turn out when COc1cc(OC)c2c3nc4cc(C)c(C)cc4nc3n(CCN(C)C)c2c1 was run?
Answer: 60.7%

Question: Which growth does the source give for COc1ccc(N2N=C(c3ccc4c(c3)OCO4)CC2c2cccc(NC(=O)CCCNS(=O)(=O)c3ccc(F)cc3)c2)cc1 (stereo not given) here?
Answer: 53%

Question: Cc1ccc(NC(=O)CN2CCN(c3ncnc4c3cnn4-c3ccccc3)CC2)cc1 was tested. Which growth did it give?
Answer: 78.9%

Question: With CN(C)CCn1c2ccccc2c2nc3cc4ccccc4cc3nc21 as the molecule, how does the growth read?
Answer: 45.3%

Question: Cc1ccc(C2CC(c3ccc(S(=O)(=O)NCCNc4nc(Nc5ccc(F)cc5)nc(N(C)C)n4)cc3)=Nc3c(N)nc(N)nc3N2)cc1 (stereo not given) was tested. Which growth did it give?
Answer: 53%

Question: For O=c1onc(-c2cc3ccccc3nc2Cl)n1-c1cccc2ccccc12, which growth is on record?
Answer: 3.09% (active)

Question: With CCCS(=O)(=O)N1CCCC(C(=O)Nc2nc3ccc(NC(=O)c4ccc(F)c(OC)c4F)cc3s2)C1 (stereo not given) as the molecule, how does the growth read?
Answer: -0.579% (active)

Question: With CN(C)c1nc(NCCNS(=O)(=O)c2ccc(C(=O)/C=C/c3ccc(F)cc3)cc2)nc(Nc2ccc(F)cc2)n1 as the molecule, how does the growth read?
Answer: -42.1% (active)

Question: For O=C(CCN1C(=O)/C(=C/c2ccc(F)cc2)SC1=S)N1CCOCC1, which growth is on record?
Answer: 24.4%

Question: For O=c1[nH]c2ccccc2cc1CSc1nccc(-c2ccc3ccccc3c2)n1, which growth is on record?
Answer: 41.8%

Question: For CC(=O)Nc1ccc(-n2cnc3ccc(-c4ccc(O)cc4)cc32)cc1, which growth is on record?
Answer: 47.9%

Question: How did the growth turn out when CC(C)Sc1nc(NCCc2c[nH]c3ccccc23)c(C#N)c(-c2ccc(F)cc2)n1 was run?
Answer: 20.8%

Question: With CC(=O)c1c(N)c(C#N)cn1-c1ccc(Cl)cc1Cl as the molecule, how does the growth read?
Answer: 95.1%

Question: For C#CCOc1ccc(/C=N/Nc2nc(-c3ccc(Cl)cc3)cs2)cc1OC, which growth is on record?
Answer: 18.5%

Question: With C/C(=N\N=C1/C(=O)Nc2ccc(Cl)cc21)c1ccc2c(c1)Nc1ccccc1S2 as the molecule, how does the growth read?
Answer: 11.9%

Question: How did the growth turn out when CC12CC[C@@H]3[C@]4(C)COC(c5c(F)cccc5F)O[C@@H]4CC[C@@]3(C)[C@@H]1CC(C1=CCOC1=O)O2 (stereo not given in full) was run?
Answer: 55%

Question: With NC(=S)Nc1cccc(NC(N)=S)c1 as the molecule, how does the growth read?
Answer: 86.8%

Question: Which growth does the source give for Cc1ccc([C@H]2C(C(=O)c3ccc(Cl)cc3)C3(N[C@@H]2c2ccccc2)C(=O)Nc2ccc(Br)cc23)cc1 (stereo not given in full) here?
Answer: 41.1%

Question: CC(=O)OC[C@@]1(C)C2CC[C@]3(C)C(CC=C4C5CC(C)(C)CC[C@]5(C(=O)Nc5cccc(C)c5)CC[C@]43C)[C@@]2(C)C[C@@H](OC(C)=O)[C@@H]1OC(C)=O (stereo not given in full) was tested. Which growth did it give?
Answer: 24.3%

Question: How did the growth turn out when CCCSc1nc(NCCc2c[nH]c3ccccc23)c(C#N)c(-c2ccc(F)cc2)n1 was run?
Answer: 26.4%

Question: How did the growth turn out when Clc1ccc(-c2ccc(OCCCN3CCN(c4ccncc4)CC3)cc2)cc1 was run?
Answer: 15.6%

Question: For COc1ccc(C2(SCCNCc3cc(N(C)C)ccn3)c3ccccc3C=Cc3ccccc32)cc1, which growth is on record?
Answer: 32.4%

Question: COc1ccc(C2=NN(C(C)=O)C(c3ccc(OCc4ccc(Cl)cc4)c(OC)c3)C2)cc1OC (stereo not given) was tested. Which growth did it give?
Answer: 10.2%

Question: How did the growth turn out when CCN(CC)c1ccc(/C=N/Nc2nc(-c3ccc(C)cc3)cs2)c(O)c1 was run?
Answer: 68.7%

Question: COc1ccc2[nH]cc(-c3nnc(N)nc3-c3cn(C)c4ncc(Br)cc34)c2c1 was tested. Which growth did it give?
Answer: 62.5%

Question: For N/C(=N\c1nc2ccccc2s1)NC(=O)Nc1ccc(Cl)cc1Cl, which growth is on record?
Answer: -10.7% (active)

Question: For O=C(COc1ccc(NC(=O)Nc2ccc(Cl)c(Cl)c2)cc1)N=Nc1c(O)[nH]c2ccc(Cl)cc12, which growth is on record?
Answer: -13% (active)

Question: With CC(=O)Nc1ccc(-n2cnc3cc(-c4ccc(O)cc4)ccc32)cc1C(F)(F)F as the molecule, how does the growth read?
Answer: 20.5%

Question: For COc1ccc2c(c1)C(=N/N=C(\C)c1ccc(OC)c(S(N)(=O)=O)c1)C(=O)N2, which growth is on record?
Answer: 87%

Question: Which growth does the source give for Cc1ccc2c(c1)nc(-c1ccccc1)n2CC(=O)N=Nc1c(O)[nH]c2ccc(Br)cc12 here?
Answer: -46% (active)

Question: How did the growth turn out when C=CC(=O)Nc1ccc(C)c(Oc2ccc(Cl)cc2)c1 was run?
Answer: 41.8%

Question: With COc1cc2oc(-c3cccc(C(=O)Nc4cccc([N+](=O)[O-])c4)c3)cc(=O)c2c(OC)c1OC as the molecule, how does the growth read?
Answer: 26.8%

Question: COc1ccc2oc3c4[nH]c5ccccc5c4c4c(c3c2c1)C(=O)N(C(=O)OC(C)(C)C)C4=O was tested. Which growth did it give?
Answer: -7.22% (active)

Source: PubChem BioAssay (NCI)
